In PubChem BioAssay (NCI):
The panel holds about 83,000 compounds, 20% with a hit somewhere; the sample as a whole holds those more often.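 Step 1: grow cells in 96-well plates. Step 2: add test compound at a single concentration. Step 3: incubate 48 h. Step 4: record percent growth.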 The source made the active and inactive calls.

What follows are compounds tested on U251 CNS (assay: NCI-60 one-dose screen, 48 h (100 = growth as untreated, 0 = no growth, -100 = all killed)). Details: 10 µM unless noted.
Method: Growth inhibition of the U251 human tumor cell line is measured as a screen for anti-cancer activity. Cells are grown in 96 well plates and exposed to the test compound for 48 hours. Compounds are tested at a single concentration, which is 10^-5 M for most compounds. The reported endpoint is percent growth (GI% or GIPRCNT), where numbers from 0 - 100% represent growth inhibition, and numbers from -100% - 0 represent cell death. For example, a value of 40 represents 60% growth inhibition. A value of 0 means no net growth occurred over the course of the experiment. A value of -40 indicates 40% of cells at the beginning of the experiment died by the end of the experiment. A value of -100 means all cells are dead at the end of the experiment.
NCI-60 Human Tumor Cell Lines Screen was performed using the standard one-dose NCI protocol, which is described in more detail at https://dtp.cancer.gov/discovery_development/nci-60/default.htm.
Compounds with GIPRCNT values below 10 were considered active. Activity score was based on GIPRCNT using the following formula: […]
Score is 0 for GIPRCNT values of 100 or above, 50 for GIPRCNT values of 0, and 100 for GIPRCNT values of -100.

Structure (SMILES)	growth
O=C(/C=C/c1ccc(Cl)cc1)c1ccccc1	88.2% (inactive)
COc1ccc2c(c1)C(=O)c1c-2c(OCCN(C)C)nc2cc(OC)ccc12	-68.7% (active)
COC(=O)[C@]1(C(C)C)N[C@H](c2cn(-c3ccccc3)nc2-c2ccccc2)[C@@H]2C(=O)N(c3ccc(Cl)cc3)C(=O)[C@@H]21	97.4% (inactive)
CC(C)C/C(=N\NC(=O)c1ccncc1)c1cc(Cl)ccc1O	25.1% (inactive)
COC(=O)[C@]1(CCSC)N[C@H](c2cn(-c3ccccc3)nc2C)[C@@H]2C(=O)N(c3ccc(C)cc3)C(=O)[C@@H]21	95.7% (inactive)
COc1cc(C2NC(c3ccc(Cl)cc3)C(C)/C(=N/NC(N)=S)C2C)cc(OC)c1OC (stereo not given)	73.4% (inactive)
O=C(CCc1nnc2sc(Cc3ccccc3Cl)nn12)c1nc2ccccc2[nH]1	97% (inactive)
O=C(Nc1ccc(Cl)cc1)Nc1ccc(Oc2nncc3ccccc23)cc1	-31.1% (active)
COc1ccc(-n2nc3c(c2-c2ccc(OC)c(OC)c2)-c2oncc2CC3)cc1	85.3% (inactive)
Nc1ccc2c(c1)/C(=N/O)c1cc([N+](=O)[O-])ccc1-2	66.7% (inactive)
Cc1c(NCc2nnc3n(Cc4ccccc4)c(=O)c4c5c(sc4n23)CCCC5)c(=O)n(-c2ccccc2)n1C	97.6% (inactive)
COc1cccc(/C=C2\COc3ccc(O)c(O)c3C2=O)c1OC	10.9% (inactive)
CN1C(=O)C(=Cc2cn(Cc3ccccc3)c3ccc(Br)cc23)C(=O)N(C)C1=O	97.5% (inactive)
CCC1=C(c2ccc(OC)cc2)C(C)(C)Oc2c1ccc(O)c2CN1CCCC1	-25.4% (active)
Cc1cc2cn3c4cccnc4[nH]c(=O)c3c2cc1C	-71.2% (active)
COc1ccc2c(c1)[nH]c(=O)c1c3cc(OC)c(OC)cc3cn21	-22.4% (active)
N#Cc1cccc(/C=C(/C(=O)c2ccccc2)c2ccccc2)c1	60.1% (inactive)
Oc1[nH]c2ccc(Cl)cc2c1/C=c1/ccc2c(c1)N=C(c1ccc(C(F)(F)F)cc1)N=2	49.8% (inactive)
CCOC(=O)c1c(NC(=O)C2CCCCC2C(=O)O)sc2c1CCCC2 (stereo not given)	99.1% (inactive)
Cc1cc(=O)n2n1-c1ccc(Cl)cc1NC(=O)C2	95.2% (inactive)

Structure (SMILES)	growth
COC(=O)c1ccc2c(c1)nc(-c1ccc(O)c(OC)c1)n2-c1cc(C(C)(C)C)[nH]n1	93.3% (inactive)
CCN(CC)c1ccc(C(O)C2=CC(=O)c3ccccc3C2=O)cc1 (stereo not given)	-80.9% (active)
S=C(c1ccccc1)N1CCN(c2cccc(Cl)c2)CC1	99.6% (inactive)
COc1cc(NC(=O)c2cc3ccccc3cc2O)c(OC)cc1Cl	13.1% (inactive)
CN(C)c1ccc(/C=C\c2ccnc3ccccc23)cc1	73.9% (inactive)
O=C(NCCc1ccccc1)C1CCC(=O)N1Cc1ccc(Br)cc1 (stereo not given)	96.7% (inactive)
O=C(O)c1ccccc1C(=O)OC1CCCC2CCCC21 (stereo not given)	114% (inactive)
O=C1NCN(CCO)CN1	109% (inactive)
O=C(Oc1ccc[nH]c1=O)c1cccc(Cl)c1	92.7% (inactive)
COC(=O)[C@]12CC[C@@H](C)[C@H](C)[C@@H]1C1=CC[C@@H]3[C@@]4(C)C[C@@H](OC(=O)c5ccco5)[C@H](O)[C@@](C)(CO)[C@@H]4[C@H](O)C[C@@]3(C)[C@]1(C)CC2	-85.2% (active)
CC(=O)c1nc2ccccc2n1CCn1cc(CC(N)C(=O)O)c2ccccc21 (stereo not given)	102% (inactive)
O=C1c2ccccc2C(=O)c2c1cccc2-n1nnc2ccccc21	99.8% (inactive)
CCN(CC)CCOc1ccccc1-n1c(C)ccc1-c1ccccc1	85.3% (inactive)
CC(=O)NCCSC(=O)C(=O)SCCNC(C)=O	108% (inactive)
Nc1ncc(-c2cnn(C3CCNCC3)c2)cc1-c1nc2cc(Cl)ccc2o1	-100% (active)
O=C1CC(C(F)(F)F)=NN1C(=O)c1nn(-c2ccc(Cl)cc2)cc1O	64.9% (inactive)
Cc1nn(-c2ccccc2)c2nc3c(nc12)C(=O)CCC3	102% (inactive)
O=C1/C(=C/c2ccc3cccc(Cl)c3n2)SC(=S)N1CCc1ccc(O)cc1	94% (inactive)
Cc1cc(C)n(C(=O)c2nn(-c3ccc(Cl)cc3)cc2O)n1	19.4% (inactive)
COc1ccc(-n2nnc(C(=O)O)c2-c2cc(OC)c(OC)c(OC)c2)cc1	95.9% (inactive)
